Our source for the activity values is PubChem BioAssay.

Test [1] concerns the target Tumor necrosis factor receptor superfamily member 10B (Homo sapiens) (UniProt O14763). Kind of test: viability loss of caspase-8 NB7 cells with TRAIL – with/without TRAIL, luminescence panel, confirmation (AID 651596). As to conditions: NB7 neuroblastoma + caspase-8, TRAIL sensitization, NB7 Caspase-8, with TRAIL, mean of runs, at 10 µM, stronger effect = higher value.
Experiment in test [2]: as above
As to conditions: NB7 neuroblastoma + caspase-8, without TRAIL, NB7 Caspase-8, without TRAIL, mean of runs, at 10 µM.

SMILES strings stand for the structures.

Tumor necrosis factor receptor superfamily member 10B (Homo sapiens), sequence (O14763 whole entry, looked up): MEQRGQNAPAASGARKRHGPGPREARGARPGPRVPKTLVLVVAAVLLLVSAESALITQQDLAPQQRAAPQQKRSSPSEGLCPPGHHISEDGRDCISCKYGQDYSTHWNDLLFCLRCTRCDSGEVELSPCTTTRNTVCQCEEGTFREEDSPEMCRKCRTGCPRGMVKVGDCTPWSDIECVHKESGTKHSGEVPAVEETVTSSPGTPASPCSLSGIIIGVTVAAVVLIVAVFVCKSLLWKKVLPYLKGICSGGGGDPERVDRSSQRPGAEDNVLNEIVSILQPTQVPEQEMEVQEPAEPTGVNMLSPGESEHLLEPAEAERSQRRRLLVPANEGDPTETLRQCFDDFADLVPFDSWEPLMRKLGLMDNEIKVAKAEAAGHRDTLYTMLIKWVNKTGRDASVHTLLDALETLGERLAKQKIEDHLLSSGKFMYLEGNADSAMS

Regarding `C/C(=N\Nc1nc2ccccc2[nH]1)c1cc2ccccc2o1`, the activity was found to be 47.5% in test [1] and 43.7% in test [2].

For the compound `COc1ccc(C(=O)Nc2ccccc2C(=O)N/N=C/c2ccccn2)cc1OC`, the activity in test [1] stood at 80.7%; in test [2], 59.5%.

Consider `COc1ccc(N2C(N)=NC(N)=NC2(C)C)cc1`, for which the figures for the activity in test [1] and in test [2] were 78.6% and 86.5%, respectively.

In the case of `Cc1scc(C(=O)N/N=C/c2ccsc2)c1C`, the activity in test [1] turned out to be 58.1%; in test [2], 63.5%.

Take `O=C(Nc1ccc(-c2nc3ccccc3o2)cc1)C1CCCO1` (configuration not stated): the activity in test [1] was found to be 51.7%; in test [2] it was 43%.

Regarding `N#C/C(=C(/O)c1ccc([N+](=O)[O-])s1)c1nc2ccccc2[nH]1`, the activity came out at 36.3% in test [1] and 25% in test [2].

In the case of `c1ccc(-c2cn3c4c(sc3n2)CCCC4)cc1`, the activity in test [1] and in test [2] was 94% in each case.

`CCN1CCN(Cc2ccc(NC(=O)c3cc(NC(=O)C(=O)c4c[nH]c5ccccc45)cc(OC)c3)cc2C(F)(F)F)CC1`: the activity in test [1] stood at 82.2%; in test [2], 77.7%.

Regarding `COc1ccc(OC)c(S(=O)(=O)Nc2ccc(-c3ccc4nncn4n3)cc2)c1`, the activity was found to be 57.5% in test [1] and 59.3% in test [2].

For `O=C(Cn1ncc(Cl)c(Cl)c1=O)NC(=O)NC1CCCCC1`, the activity in test [1] and in test [2] was 99.3% each time.

Consider `FC(F)(F)c1cc(CCN2CCNC[C@@H]2CC2CCCCC2)cc(C(F)(F)F)c1`, for which the activity in test [1] was found to be 35.1%; in test [2] it was 84.2%.

Take `CCc1ccc(C2=NNC(=Nc3cccc(S(=O)(=O)N(C)C)c3)SC2)cc1`: the figures for the activity in test [1] and in test [2] were 76.8% and 75%, respectively.

`CC(C)c1onc(C(=O)N2CCN(C(c3ccccc3)c3ccccc3)CC2)c1[N+](=O)[O-]`: the values for the activity in test [1] and in test [2] were 98.1% and 93.9%, respectively.

Turning to `O=C(/C=C/c1ccccc1Cl)Nc1cccc(O)c1`, the activity was 61.3% in test [1] and 42.2% in test [2].

For `COc1cccc(NC(=O)Nc2ccc3c(c2)nc(C)n3C)c1`, the activity stood at 83.7% in test [1] and 82.8% in test [2].

Take `CCOc1ccc(OCC(=O)Nc2cccc(S(=O)(=O)NC3=NCCC3)c2)cc1`: the activity in test [1] was 68.9%; in test [2] it was 64.6%.

Consider `CCOC(=O)C1=CCN(S(=O)(=O)c2ccccc2Cl)C1c1cccc(F)c1` (configuration not stated), for which the activity was -2.9% in test [1] and 11.8% in test [2].

With `O=C(/C=C\Nc1ccccn1)c1ccc(Cl)cc1`, the activity in test [1] turned out to be 77.2%; in test [2], 63.3%.

Turning to `O=C(CCl)N=c1sccn1Cc1ccccc1Cl`, the activity in test [1] came to 99.6%; in test [2], 98.9%.

Consider `Cc1cc(C)c2c(=N)c3ccccc3n(CCCCCCCCn3c4ccccc4c(=N)c4c(C)cc(C)nc43)c2n1`, for which the activity in test [1] worked out at 78.3%; in test [2], 98.7%.

In the case of `CC(C)c1ccc(NC(=O)Nc2nc(C(N)C3CCCCC3)cs2)cc1` (configuration not stated), the activity in test [1] worked out at 92.2%; in test [2] it was 99.3%.

Regarding `Cc1cc(N/N=C/c2ccccc2Cl)nc(NCc2ccccc2)n1`, the activity in test [1] turned out to be 37.5%; in test [2], 34.1%.

`CCOc1ccc(-c2cc(C(=O)N/N=C/c3cccnc3)c3ccccc3n2)cc1`: the activity came to 74.2% in test [1] and 74.4% in test [2].

Consider `COC(=O)Cn1c(=O)c(C(=O)CCl)c(N)n(Cc2ccccc2)c1=O`, for which the activity came out at 93.6% in test [1] and 94.7% in test [2].

Turning to `CCOc1ccc(N/C=C/C(=O)c2ccccc2)c([N+](=O)[O-])c1`, the activity stood at 92.7% in test [1] and 89.7% in test [2].

Consider `Cc1ccc(-n2[nH]c(C)c(C=Nc3ccc4[nH]c(=O)[nH]c4c3)c2=O)cc1C`, for which the activity in test [1] turned out to be 51.4%; in test [2], 41.5%.

On to `Nc1c(-c2ccccc2)cnc2c(-c3ccccc3)cnn12`, for which the activity in test [1] was 73.7%; in test [2] it was 77.2%.

Consider `CS(=O)c1nc(-c2ccc(Br)cc2)cc(-c2ccccc2)c1C#N` (configuration not stated), for which the activity was 95.7% in test [1] and 97.8% in test [2].

For the compound `COC(=O)c1c(NC(=O)COc2ccc(Cl)cc2)sc2c1CC(C)(C)NC2(C)C`, the values for the activity in test [1] and in test [2] were 81.2% and 93.9%, respectively.

`CCc1ccc(CNC(=O)Cc2ccc(NC(=O)C3=C(C)OCCS3)cc2)cc1`: the activity in test [1] came out at 58.8%; in test [2], 59%.

Take `O=C(NCCN1C(=O)S/C(=C\c2ccc(Cl)c([N+](=O)[O-])c2)C1=O)C1=COCCO1`: the figures for the activity in test [1] and in test [2] were 63.1% and 72.9%, respectively.

For `Cc1cc(NC2CCCC2)n2ncc(-c3ccccc3)c2n1`, the activity in test [1] and in test [2] was 69.1% in each case.

In the case of `CN1C(=O)c2ccccc2C(C(=O)NCCCN2CCCC2)C1c1c[nH]c2ccccc12` (configuration not stated), the activity is 45.5% in test [1] and 55.5% in test [2].

As to `CCN(Cc1ccccc1)S(=O)(=O)c1ccc(C(=O)N(CCCN(C)C)c2nc3cc(C)cc(C)c3s2)cc1`, the activity in test [1] is 23.3%; in test [2] it was -11.7%.

For the compound `CC(C)C[C@H](NC(=O)c1nc[nH]c1C(=O)N[C@@H](CC(C)C)C(=O)OC(C)(C)C)C(=O)OC(C)(C)C`, the activity in test [1] worked out at 72.4%; in test [2], 63.2%.

Consider `O=C(Nc1ccc2c(c1)nc1n2CCSC1)c1ccccc1`, for which the activity in test [1] was determined as 69.8%; in test [2], 60%.

With `COc1ccc(C(=O)NCc2cn3cccc(C)c3n2)cc1OC`, the activity in test [1] amounted to 4.08%; in test [2] it was 3.77%.

As for `O=C(Nc1ccc(N2CCN(Cc3ccccc3F)CC2)cc1)c1ccc([N+](=O)[O-])o1`, the activity came out at 99% in test [1] and 98.8% in test [2].

Turning to `COc1ccc(S(=O)(=O)N2CCN(c3ccc4nnc(-c5ccccc5)n4n3)CC2)cc1`, the activity came out at 58% in test [1] and 66.5% in test [2].

For the compound `NC(=O)c1ccccc1NC(=O)/C=C/c1ccccc1`, the results for the activity in test [1] and in test [2] were 67.8% and 70.7%, respectively.

Consider `Cc1ccc(-c2cc(C(=O)N3CCCC3)no2)cc1`, for which the figures for the activity in test [1] and in test [2] were 73.3% and 67%, respectively.

As for `Cn1c(C(=O)NCCC2=CCCCC2)cc2c(=O)n3ccccc3nc21`, the figures for the activity in test [1] and in test [2] were 59.6% and 57.7%, respectively.

With `O=C(CCl)N1CCN(S(=O)(=O)c2ccc3ccccc3c2)CC1`, the activity was 94.9% in test [1] and 64.7% in test [2].

For `C=CCN(CC=C)c1cnn(-c2nc3ccccc3[nH]2)c(=O)c1Cl`, the activity in test [1] amounted to 69.6%; in test [2] it was 59.7%.

For `C/C(=N\NC(=O)c1ccccc1NC(=O)c1ccc(Cl)cc1)c1ccncc1`, the results for the activity in test [1] and in test [2] were 99.1% and 99%, respectively.

`CCOc1ccc(-c2ccc(SCC(=O)NCC3CCCO3)nn2)cc1` (configuration not stated): the activity in test [1] is 41.8%; in test [2], 32.7%.
